# Source: PubChem BioAssay (National Center for Advancing Translational Sciences (NCATS))
# An excerpt weighted towards active compounds, which were near 21% of everything screened.
# IL-1B inflam inh – inhibitors of inflammasome signaling (IL-1 beta secretion); THP-1 LPS/ATP IL-1B secretion, AlphaLISA, 16 h; active compounds read low; activity change, % at 57.5 µM; hit rate 4.7% among 360,000; in the data active = activity change below about -50%; inconclusive = mostly about -30% to -49%; also: % is scaled to controls: 0 for no effect and ±100 for the full control effect
#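 THP-1 cells pretreated 1 hr with compounds (up to 57.5 uM final), then stimulated with LPS (250 ng/mL final) plus ATP (1.25 mM final); secreted IL-1B measured by AlphaLISA after 16 hr, decreased signal indicating inhibition.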
# TDP1 cell CPT – growth inhibition of DT40 Tdp1-/-;hTDP1 cells with camptothecin (screen for TDP1 inhibitors). AID 686979. hit rate 12% among 420,000. chicken DT40 Tdp1-/-;hTDP1 cells + 20 nM CPT, ATP luminescence, 48 h. Potency, µM (series often up to 46.2 µM), for inactives: at the top dose activity change, negative = growth inhibition, usual class: inhibitors; also: potency is read from the fitted curve at half-maximal effect; % is scaled to controls: 0 for no effect and ±100 for the full control effect; nearly all actives have a fitted effect of over 55% in size
#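 Chicken DT40 Tdp1-/- cells stably complemented with human TDP1 were seeded at 400 cells/well in medium containing 20 nM camptothecin, exposed to pin-transferred compounds, and grown at 37 °C for at least 48 hr. Viability was read as ATP luminescence.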
# DRD3 agonist – activates the human D3 dopamine receptor | P35462 | D3R DiscoveRx beta-arrestin cells, luminescence, 90 min | max activation, % | hit rate 0.58% among 410,000 | AID 652048; in the data active = max activation above about 30%; also: 0% is about no effect
# Target sequence (P35462 whole entry, looked up): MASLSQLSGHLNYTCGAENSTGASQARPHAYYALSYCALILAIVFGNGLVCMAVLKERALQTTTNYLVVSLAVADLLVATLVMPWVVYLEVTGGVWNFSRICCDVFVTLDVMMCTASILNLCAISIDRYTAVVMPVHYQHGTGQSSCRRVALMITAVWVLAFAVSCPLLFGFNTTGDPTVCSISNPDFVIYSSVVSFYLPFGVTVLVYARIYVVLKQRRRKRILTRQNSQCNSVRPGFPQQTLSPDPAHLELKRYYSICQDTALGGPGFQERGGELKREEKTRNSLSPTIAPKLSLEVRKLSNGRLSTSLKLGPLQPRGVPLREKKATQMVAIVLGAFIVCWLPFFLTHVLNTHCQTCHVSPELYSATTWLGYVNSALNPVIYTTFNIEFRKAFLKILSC
#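 Cells at 1500/well, incubated overnight, then treated with pinned compounds (dopamine as control) for 90 min at 37 degrees C. DiscoveRx reagent added for 30 - 60 minutes at room temperature; luminescence read.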
# ClpP mod – qHTS Assay for Activators of ClpP; purified B. subtilis ClpP, FRET peptide cleavage, 20 min; AID 651965, 2013; Potency, µM (titrated, usually from 57.5 µM), for inactives: top-dose activity change, negative = active; hit rate 1.9% among 340,000; ATP-dependent Clp protease proteolytic subunit (Bacillus subtilis (strain 168)), P80244; active = well fitted falling curve with a large enough effect; inconclusive = small, poorly fitted or top-dose-only effect; inactive = no such curve, though single readings can be large or run the other way; also: potency is read from the fitted curve at half-maximal effect; the source files actives as falling curves though it sought activators and does not explain the sign; nearly all actives have a fitted effect of over 65% in size
#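 Purified B. subtilis ClpP, 10 microg/mL final in Tris/HCl pH8 with KCl, BSA, glycerol and Tween-20, cleaved an Abz/nitrotyrosine-quenched decapeptide. Fluorescence (ex 320, em 430) was read at 0 and 20 min at room temperature. Delta was normalized to 5.8 microM ADEP and DMSO/no-enzyme controls.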
# TDP1 cell noCPT – qHTS for Inhibitors of human tyrosyl-DNA phosphodiesterase 1 (TDP1): qHTS in cells in absence of CPT; DT40 Tdp1-/- hTDP1 cells, no CPT, ATP luminescence, 48 h; Potency, µM (series often up to 46.2 µM), for inactives: at the top dose activity change, negative = growth inhibition, actives largely listed as inhibitors; hit rate 15% among 420,000; also: potency is read from the fitted curve at half-maximal effect; % is scaled to controls: 0 for no effect and ±100 for the full control effect; nearly all actives have a fitted effect of over 55% in size
#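 Cells were dispensed at 400 per well, compounds added by pin tool, plates incubated ≥48 hr at 37 °C, then CellTiter-Glo added for 30 min at room temperature before luminescence reading. Line: DT40 Tdp1-/- complemented with hTDP1; camptothecin omitted.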
# DRD3 antagonist – antagonists of human D3 dopamine receptor | hit rate 2.5% among 360,000 | max response, negative = inhibition, % | P35462 | D3R cells, DiscoveRx beta-arrestin luminescence, antagonist mode; active compounds read low; in the data active = max response below about -50%; inconclusive = no clear call, values can overlap the other calls; also: % is scaled to controls: 0 for no effect and ±100 for the full control effect
#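 Cells plated overnight at 1500 cells/well, then exposed to library compounds with dopamine controls for 90 minutes at 37 degrees C. DiscoveRx reagent added for 30–60 minutes at room temperature; luminescence read, quantitative HTS format.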
# The depositor's hits bear a star; ? = inconclusive; . = no result given; ! = not active in a repeat. Unless noted, calls follow the shape of the dose curve; as a rule, active = well fitted inhibition curve with a large enough effect; inconclusive = small, poorly fitted or top-dose-only effect; inactive = flat fitted curve, though single readings scatter.
SMILES,IL-1B inflam inh,TDP1 cell CPT,DRD3 agonist,ClpP mod,TDP1 cell noCPT,DRD3 antagonist
OC(c1cccc(CN2CCCCC2)c1)c1ncc(-c2cccc3ccccc23)[nH]1 (stereo not drawn),-7,?,-18,4%,?,-54*
COc1ccc(NC(=O)c2cc(=O)c3ccccc3o2)cc1Cl,9,-3%,-3,-11%,-13%,-13
CNc1ccc(S(=O)(=O)NCC(=O)OC(C)C(=O)N(C)Cc2ccccc2)cc1[N+](=O)[O-] (stereo not drawn),-10,3%,1,0%,-13%,1
CCOc1cc(CNC(=O)NC2COc3ccc(OC)cc3C2)cc(OCC)c1OCC (stereo not drawn),.,?,0,0%,?,.
Cc1c(C(=O)N2CCCCCC2)c(S(=O)(=O)NCc2ccccc2Cl)c(C)n1C,-11,-28%,-4,-1%,-17%,-18
CCOC(=O)Cn1c(=O)n(CC2CCCO2)c2nc(-c3ccccc3Cl)nc(C(N)=O)c21 (stereo not drawn),.,.,15,-12%,.,.
Cc1csc(N/N=C\c2cccnc2)n1,19,2.9µM*,-2,.,5.2µM*,-12
Cc1ccc(NC2=C(N3CCOCC3)C(=O)c3ccccc3C2=O)cc1,-100*,21µM*,-12,4%,26µM*,-26
CN(C(=O)CSc1nc2ccc(NC(=O)c3ccccc3)cc2s1)c1ccccc1,.,?,-4,?,?,.
CC(C)C[C@H]1CNC(=O)C(=O)N1CC1CCN(CCc2ccc(-c3ccccc3)cc2)CC1,-67*,-23%,-45,-2%,-18%,-60*
CCNc1cc2c(cc1O)CCC1C2CCC2(C)C(O)CCC12 (stereo not drawn),-101*,7.3µM*,-1,-3%,23µM*,-14
Cc1ccc(CN2C(=O)c3ccccc3Sc3ccc(C(=O)N4CCOCC4)cc32)cc1,.,?,8,-2%,?,.
Cc1ccnc(NC(=O)CCCOc2cc(=O)n(C)c3ccccc23)c1,-76*!,?,-6,-12%,?,-23
CCC(Oc1ccccc1)C(=O)OCC(=O)N(CC)c1c(N)n(Cc2ccccc2)c(=O)[nH]c1=O (stereo not drawn),9,6%,-5,-3%,6%,-21
Cc1nc2cc(NC(=O)c3ccc([N+](=O)[O-])s3)ccc2s1,-6,2.9µM*,5,0%,5.2µM*,1
Cc1[nH]nc2c1C(c1ccc(N(C)C)cc1)C1=C(CC(C)(C)CC1=O)N2 (stereo not drawn),-1,-7%,14,.,?,5
CCN1CC2([N+](=O)[O-])C=CC(=O)C([N+](=O)[O-])(C1)C2CC(=O)c1ccccc1 (stereo not drawn),0,?,1,0%,?,-68*
O=C(Nc1ccc(/C=C/c2nc3ccccc3o2)cc1)c1ccc(F)cc1,15,21µM*,5,3.2µM*,?,21
O=C(Cn1c(-c2cccs2)cc2cc(Cl)ccc21)N1CCN(c2ccccc2)CC1,.,?,-2,25µM*,-28%,.
COc1ccc(C(=O)O)cc1Nc1nc2ccc(C)cc2n2cnnc12,.,-25%,-9,?,?,.
O=C(Cn1cnc2cc([N+](=O)[O-])ccc2c1=O)Nc1cccc(S(=O)(=O)N2CCCCC2)c1,-55*,?,2,-4%,?,10
C1=Cc2ccccc2/C1=C\c1cccc(/C=C2\C=Cc3ccccc32)c1,.,?,.,0%,?,.
O=C(Oc1cccc(OC(=O)c2ccco2)c1)c1ccco1,0,-3%,-7,-3%,-12%,-20
CC(=O)N(C)c1ccc(C=C2C=Cc3ccccc32)cc1,-78*,9.2µM*,1,1%,9.2µM*,0
Cc1ccc(N2CC(C(=O)Nc3nnc(SCCN4CCOCC4)s3)CC2=O)cc1C (stereo not drawn),0,-19%,-5,-1%,-9%,9
C=CCn1c(=NC(=O)CN2C(=O)CCC2=O)sc2cccc(OC)c21,-16,?,-9,?,?,-13
